# Screening data from PubChem BioAssay.
# aSyn UTR inh: MLPCN primary screen, SNCA 5' untranslated region. 0.82% of 300,000 active. alpha-synuclein 5'UTR reporter, inhibitor activity. inhibition, % (tested at 7.5 µM). AID 1813, 2009; in the data active = inhibition above about 60%;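 note: H4 neuroglioblastoma cells stably carrying SNCA 5'UTR luciferase fusion; 0% = DMSO wells and 100% = positive control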
# APP transl inh: inhibitors of APP translation via 5'UTR reporter, primary screen, APP 5'UTR luciferase, SH-SY5Y cells. 0.82% of 190,000 active. SH-SY5Y APP 5'UTR-luciferase reporter, luminescence. inhibition, % at 2 µM;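 active = inhibition above a set limit, derived from the sample mean plus 3 SD, cut at about 45% in these data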
# Ba/F3 V617F tox: reduced viability of JAK2V617F-dependent Ba/F3 cells, primary screen, JAK2V617F inhibitor project, cell-based, Ba/F3 EpoR-JAK2V617F, luminescence; ATP luminescence; inhibition, % at 5.6 µM; 1.1% of 220,000 active; AID 1446, 2008;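 active = inhibition above the campaign mean plus 3 SD over all tested compounds, cut at about 24% in these data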;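 note: cytokine-independent growth of Ba/F3 cells driven by EpoR plus mutant JAK2; 0% = DMSO-treated cells and 100% = JAK inhibitor I control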
# BaF3 parental: parental Ba/F3 cell viability inhibition, counter-screen for JAK2V617F inhibitor project, murine pro-B, CellTiter-Glo luminescence; CellTiter-Glo ATP luminescence; inhibition, % at 5.6 µM; 1.1% of 220,000 active; AID 1486, 2009;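 active = inhibition above a per-campaign cutoff, the mean inhibition of all tested compounds plus 3 SD, cut at about 27% in these data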;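 note: 0% = DMSO wells and 100% = JAK Inhibitor I control wells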
# IEC-6 tox: cytotoxicity in IEC-6 intestinal epithelial cells, primary screen, cytotoxicity control for KLF5 inhibitor project, cell-based, luminescence | 0.78% of 290,000 active | IEC-6 cytotoxicity, luminescence viability | inhibition, % at 5 µM | AID 1825, 2009; in the data active = inhibition above about 22%;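 note: 0% = plate median of test compound wells and 100% = cytotoxic reference compound wells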
# KLF5 inhibitor: KLF5 expression inhibitors, primary screen, DLD-1 cells, luminescence; 0.23% of 290,000 active; DLD-1 KLF5 promoter-luciferase reporter; inhibition, % at 5 µM; AID 1700, 2009;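 active = inhibition above a per-plate limit of that plate's mean compound inhibition plus 3 SD, cut at about 60% in these data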;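 note: 0% = DMSO wells and 100% = LY294002 at 200 µM; higher means less KLF5 promoter-driven luciferase light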
# * marks the source's active call; other numbers are inactive results; . = no result given. This is a sample that favours compounds with a hit; in the whole collection about 2.1% have one here.
SMILES,aSyn UTR inh,APP transl inh,Ba/F3 V617F tox,BaF3 parental,IEC-6 tox,KLF5 inhibitor
O=C(c1ccc(Br)cc1)N(Cc1nc2ccccc2c(=O)[nH]1)C1CCCC1,-16,9,2,9,3,10
Cc1cccc2sc(NNC(=O)c3ccc(S(=O)(=O)N4CC(C)CC(C)C4)cc3)nc12 (centres undefined),81*,15,-1,13,2,15
Cc1ccc(Nc2c(-c3ccccn3)nc3cccc(C)n23)cc1,14,68*,3,5,10,22
O=C(c1ccccc1)N1CCCC(C(=O)N2CCN(c3ccccc3)CC2)C1 (centres undefined),8,.,-3,2,-3,-19
C/C(=C\C(=O)c1ccc(Cl)cc1)Nc1ccc(N2CCOCC2)cc1,-45,-9,33*,28*,6,0
O=C(N/N=C/c1ccccc1O)c1cccc(C(F)(F)F)c1,82*,54*,0,5,1,-11
COc1ccc(S(=O)(=O)Nc2ccc(Oc3ncccn3)c(Cl)c2)cc1,0,46*,-3,5,0,5
CCSc1nc(-c2ccccc2)nc(C(Cl)Cl)n1,123*,47*,-2,4,4,-13
O=C(C[N+]1(CC#Cc2ccccc2)CCOCC1)c1ccccc1,-39,5,3,0,9,-9
Cc1cccc(C)c1NC(=O)NCc1ccco1,-5,.,0,1,-2,-10
CN1CCN(CC(=O)N2c3ccccc3C(C)(c3ccccc3)CC2(C)C)CC1 (centres undefined),0,-11,30*,3,4,2
N#Cc1c(Cl)cccc1N1CCC(C(N)=O)CC1,22,.,-3,4,4,1
CCC(Sc1nccn1C)C(=O)Nc1ccc(Cl)cn1 (centres undefined),-12,4,4,8,4,-2
O=C(Nc1ccc(NC(=O)c2cc3ccccc3o2)cc1)c1ccc2c(c1)OCCO2,71*,67*,1,7,-3,-10
Cc1ccc(-c2nn(CC(=O)NCc3cc(-c4nn(C)c(=O)c5ccccc45)ccc3C)c(=O)c3ccccc23)cc1,114*,-4,-4,2,0,-12
O=[N+]([O-])c1ccccc1Nc1nc(-c2cccnc2)cs1,-91,.,.,.,3,-85
CC1Sc2ccc(S(=O)(=O)N3CCC(C(=O)N(C)Cc4ccccc4)CC3)cc2NC1=O (centres undefined),18,.,.,.,8,-1
N#Cc1ccccc1NC(=O)COC(=O)CCc1ccccc1,-11,.,.,.,1,-40
COc1ccc(C(=O)/C=C/C(=O)N(CC(=O)NC2CCCCC2)Cc2ccc(F)cc2)c(O)c1,72*,78*,1,6,-7,17
Cc1ccc2nc(-c3cc(-c4ccccc4)no3)cn2c1,86*,.,-1,-2,3,-92
Cc1ccc2[nH]c3c(N4CCCCCC4)ncnc3c2c1,-127,-3,46*,48*,7,-41
O=C(OCc1ccccc1)N1CCOCCOCCN(C(=O)OCc2ccccc2)CCOCCOCC1,3,-4,-5,3,1,11
Cc1ccc(/C=C/c2nc3ccccc3c(=O)[nH]2)cc1,68*,.,5,2,14,-80
CC(C)c1ccc(NC(=O)CCNC(=O)N2CC(=O)Nc3ccccc32)cc1,10,.,.,.,-2,-25
Cc1cc(C)c2nc(NNC(=O)c3ccc(S(=O)(=O)N4CCc5ccccc5C4)cc3)sc2c1,75*,28,-1,5,-2,26
SMILES,aSyn UTR inh,APP transl inh,Ba/F3 V617F tox,BaF3 parental,IEC-6 tox,KLF5 inhibitor
CCOc1ccccc1/C=N/NC(=O)c1nnn(-c2nonc2N)c1CN1CCCC1,-12,.,.,.,-7,-14
COc1cccc(Cn2c(NCc3ccco3)nc3c2c(=O)n(C)c(=O)n3C)c1,-17,-10,59*,86*,10,8
CCOC(=O)N1CCC(NC(=O)c2ccc3c(c2)sc2nc(-c4ccc(OC)cc4)cn23)CC1,-98,-1,0,27*,2,-2
CCn1cc(C(=O)NN)c(=O)c2cc(F)c(N3CCN(C)CC3)cc21,13,.,.,.,0,-36
Cc1cc(C(=O)N/N=C/c2ccc(N(C)C)cc2)c2ccccc2n1,-23,46*,8,9,22,22
Clc1ccc2c(NCc3cccs3)ncnc2c1,-24,.,.,.,5,-11
CCOC(=O)c1sc(Nc2ccccc2Cl)nc1C,-184,.,0,0,11,-103
O=C(N/N=C/c1ccc(Cl)cc1)c1sccc1OCc1ccc(F)cc1,73*,.,72*,47*,22,23
COc1ccc(C(Nc2cc(C)ccn2)c2ccc3ccc(C)nc3c2O)cc1 (centres undefined),4,.,-3,3,4,-14
CCCCNS(=O)(=O)c1ccc(S(=O)(=O)NCc2ccncc2)cc1,-5,4,33*,39*,2,-34
O=C1c2ccccc2C(=O)C1c1nccc2ccccc12,99*,-100,1,4,1,-22
CN(CC(=O)Nc1cccc(F)c1)C(=O)CCNC(=O)c1ccco1,-1,.,.,.,.,.
CC(=O)Nc1nc(Cn2nnc(-c3ccc4c(c3)OCO4)n2)nc(N(C)C)n1,15,16,5,8,7,-8
Cc1cccc(N2CCN(C(=O)c3cc(S(=O)(=O)N4CCOCC4)cn3C)CC2C)c1 (centres undefined),-8,.,.,.,-3,-9
Cc1oc2c(c1C(=O)N1CCC(C)CC1)C(=O)c1ccccc1C2=O,83*,34,0,8,-1,-23
CCC(=O)OCC(=O)N=c1sccn1Cc1ccc(C)cc1,-18,.,.,.,-5,-31
Cc1cc(N2CCN(C)CC2)nc2ccc(NC(=S)N3CCCCC3)cc12,-85,-18,1,5,-2,-24
CC1=CC(C)(C)Nc2ccc(OC(=O)c3cccnc3)cc21,15,32,41*,90*,9,-12
CC1CC(C)CN(S(=O)(=O)c2ccc(C(=O)NCCCn3ccnc3)cc2)C1 (centres undefined),98*,73*,6,4,4,6
C(=N\Nc1ccc2nncn2n1)/c1ccccn1,67*,.,6,2,15,-17
COc1ccc(NC(=O)c2cn(CCC#N)nc2-c2cc3ccccc3o2)cc1,-1,46*,7,3,-8,-3
Cc1cc(C)c(NC(=O)CNC(=O)c2ccccc2OCc2c(C)noc2C)c(C)c1,5,.,.,.,.,.
COc1ccc(/C(C)=N/NC(=O)c2cccc(S(=O)(=O)N3CCCC3)c2)c(O)c1,78*,.,.,.,.,.
CCN(CC)S(=O)(=O)c1cccc(C(=O)N/N=C/c2cc(OC)c(O)c(OC)c2)c1,14,-11,0,7,-1,-10
